Screens from PubChem.
ROC1-CUL1 inh = inhibitors of human ROC1-CUL1 ubiquitin ligase activity. E3 ubiquitin-protein ligase RBX1 (Homo sapiens) + Cullin-1 (Homo sapiens), P62877+Q13616. in vitro K48 di-Ub FRET, acceptor:donor ratio, 45 min. inhibition, % at 10 µM. hit rate 0.6% among 140,000. AID 1347404, 2020; in the data active = inhibition above about 25%
Target sequence (P62877 whole entry, looked up): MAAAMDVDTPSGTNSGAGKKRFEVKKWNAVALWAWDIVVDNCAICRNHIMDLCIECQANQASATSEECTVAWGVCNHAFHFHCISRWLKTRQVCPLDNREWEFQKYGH
Target sequence (Q13616 whole entry, looked up): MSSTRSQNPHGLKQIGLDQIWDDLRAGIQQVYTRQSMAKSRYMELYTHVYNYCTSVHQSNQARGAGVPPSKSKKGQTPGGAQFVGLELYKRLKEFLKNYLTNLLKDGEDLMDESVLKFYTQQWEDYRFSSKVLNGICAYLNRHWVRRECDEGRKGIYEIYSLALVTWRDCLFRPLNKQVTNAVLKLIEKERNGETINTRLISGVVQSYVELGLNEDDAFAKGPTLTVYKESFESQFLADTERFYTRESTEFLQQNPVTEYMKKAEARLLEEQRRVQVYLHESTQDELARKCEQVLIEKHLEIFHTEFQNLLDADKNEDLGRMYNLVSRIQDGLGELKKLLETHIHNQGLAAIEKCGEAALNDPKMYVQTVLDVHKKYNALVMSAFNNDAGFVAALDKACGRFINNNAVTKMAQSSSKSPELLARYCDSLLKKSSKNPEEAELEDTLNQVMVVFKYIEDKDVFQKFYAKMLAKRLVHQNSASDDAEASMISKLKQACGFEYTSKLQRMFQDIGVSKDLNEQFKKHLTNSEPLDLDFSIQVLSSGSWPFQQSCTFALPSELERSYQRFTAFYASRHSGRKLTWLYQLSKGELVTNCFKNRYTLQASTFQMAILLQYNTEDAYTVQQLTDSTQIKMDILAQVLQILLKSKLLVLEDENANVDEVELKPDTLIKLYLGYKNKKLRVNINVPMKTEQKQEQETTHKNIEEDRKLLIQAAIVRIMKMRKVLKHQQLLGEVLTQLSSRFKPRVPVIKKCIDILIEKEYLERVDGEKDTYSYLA
* marks the source's active call; other numbers are inactive results. This is one part of a sample in which hits are shown more often than they occur.

SMILES	ROC1-CUL1 inh
O=C(O)c1cccc(-c2ccc(CNC3CCCC3)o2)c1	-6
CSc1ccc(C2N(c3ccc(C)cc3)CCN2c2ccc(C)cc2)cc1	-16
CCOC(=O)c1c(CN2CCOCC2)n(-c2ccc(C)cc2)c2ccc(Oc3nccc(Nc4ccccc4)c3C#N)cc12	-7
Nc1ccc(/C=C\c2ccc(-n3nc4ccc5c(S(=O)(=O)O)cccc5c4n3)cc2S(=O)(=O)O)c(S(=O)(=O)O)c1	68*
O=c1c(Cl)cc(Cl)nn1-c1ccccc1	-8
c1ccc(C[n+]2cccc3c2CCCC3)nc1	45*
Cc1ccc(C(C)C)c(Oc2cc(NC(=O)c3cc4nc(-c5cccs5)cc(C(F)(F)F)n4n3)cc([N+](=O)[O-])c2)c1	-5
C#Cc1ccc([C@@H]2C[C@H]3CN(Cc4ccccc4OC)C(=O)[C@]34CCCN24)cc1	7
CCOc1ccc(-c2nc(SCC(=O)c3ccccc3)n[nH]2)cc1	-2
CCN=C1CC=C(Br)C=C(C(=O)/C=C/c2ccc(Br)cc2)C1=O	94*
O=C(Nc1cccc(-c2ccco2)c1)C1CCN(C(=O)c2ccoc2)CC1	2
O=C1NN(c2cccc(Cl)c2)C(=O)/C1=C/c1cccc(I)c1	9
CCOc1ccc(N=C2S/C(=C\c3cc(Cl)c(OCC(=O)O)c(OC)c3)C(=O)N2CC)cc1	94*
COc1cc(/C=C2\SC(=S)N(/N=C/c3cc(OC)c(O)cc3Cl)C2=O)c(Cl)cc1O	46*
COC(=O)c1ccc(C(=O)OC)c(NC(=O)CN(C)C)c1	51*
COc1ccc(C2C(C(C)=O)C(=O)C(=O)N2c2ccc(Br)cc2)cc1 (centres undefined)	1
O=C(/C=C/c1cccnc1)c1ccc2c(c1)OCCO2	71*
O=C(O)c1cc(S(=O)(=O)O)cc(Nc2c3ccccc3nc3ccccc23)c1O	-7
CN1CC=C2C(C#N)C(=N)C(C#N)(C#N)C(c3ccco3)C2C1 (centres undefined)	-4
O=C(O)c1ccc(Nc2nc(Cl)nc(Cl)n2)cc1-c1c2ccc(=O)cc-2oc2cc(O)ccc12	106*
CCOC(=O)c1c2c(n(Cc3ccccc3)c1C)C(=O)c1ccc(Br)cc1-2	2
COc1ccc(N(C(=O)Cc2ccccc2)S(=O)(=O)c2ccccc2)cc1	-1
Cc1ccc(C2C(C(=O)c3ccc(OCc4ccccc4)c(C)c3)C(=O)C(=O)N2CCN(C)C)cc1 (centres undefined)	72*
COc1ccc(S(=O)(=O)NC2CC(C)(C)NC(C)(C)C2)cc1C	8
COC(=O)CSc1nnc(-c2sc3ccccc3c2Cl)n1C	0
SMILES	ROC1-CUL1 inh
CC1(C)Cc2cc(C(=NNC(=O)C3CC3)c3ccc(F)cc3)ccc2O1	-2
Cc1cc(N2CCN(Cc3ccccc3)CC2)c2nncn2n1	18
O=C1NN(c2ccc(I)cc2)C(=O)/C1=C\c1ccc(-c2cccc(C(=O)O)c2)o1	33*
CC(C)(O)C(=O)/C=C/c1ccccc1	13
CC1=NN(c2ccccc2)C(=O)C1C(=O)c1ccc(Cl)cc1 (centres undefined)	-11
Cc1cc(OCc2ccc(C(=O)O)o2)ccc1Cl	3
O=C(O)CSc1cc(NS(=O)(=O)c2ccccc2)c2ccccc2c1O	37*
COc1ccc(N=C2SC(=Nc3ccccc3)C(=Nc3ccccc3)N2c2ccc(OC)cc2)cc1	3
COc1ccc(-c2noc(CN3CCN(CCO)CC3)n2)cc1	3
O=C(NCCC1=CCCCC1)c1ccccc1Cl	1
Cc1ccc(C(=O)c2coc3ccc(O)c(Cl)c23)cc1	0
O=C1NN(c2cccc(F)c2)C(=O)/C1=C\c1ccc(-c2ccc(C(=O)O)cc2)o1	6
O=C1CCC(=O)N1c1cccc(Cl)c1	8
CN1C(=O)/C(=C/c2ccc(-c3ccc(C(=O)O)cc3)o2)SC1=Nc1ccc(C(=O)O)cc1	29*
COc1ccc(C(=O)NC(=S)Nc2nc3ccccc3s2)cc1	13
O=C1C(=Nc2ccc(F)cc2)C(N2CCCCC2)C(=O)c2ccccc21 (centres undefined)	50*
O=C(O)/C=C/c1cc(Br)ccc1OCc1ccc(F)cc1	6
C=CCn1c(SCC(=O)Nc2sc(C(=O)OCC)c(C)c2C(=O)OCC)nc2scc(-c3ccco3)c2c1=O	8
Cc1cc(=O)cc(-c2ccccc2)n1-c1ccccc1	7
Clc1ccccc1CN(N=Nc1nonc1-c1ccccc1)c1nonc1-c1ccccc1	2
Cc1cc(N=C2NC(=O)/C(=C\c3ccc(Br)o3)S2)ccc1Cl	4
CCc1ccc(C)c(OC(=O)c2ccc(C)cc2)c1	-7
COC1=CCCSC1=Nc1ccccc1	30*
CCN(Cc1nccn1C)C(=O)c1ccc(OCC2(C)CCCNC2)nc1 (centres undefined)	2
Cc1cc(=O)oc2c(C3=Nc4ccccc4SC(c4cccs4)C3)c(O)ccc12 (centres undefined)	-2
SMILES	ROC1-CUL1 inh
Cc1ccccc1C(=O)Oc1cc2ccc(S(=O)(=O)O)cc2cc1S(=O)(=O)O	-3
COc1cc(OC)c([N+](=O)[O-])cc1/C=C1\C(=O)NC(=S)N(C)C1=O	-7
CC12CN3CC(C)(CN(C1)C3c1ccccc1Cl)C2O (centres undefined)	-3
COc1ccc(NC(=S)c2sc(N3CCOCC3)nc2N2CCOCC2)cc1	-4
O=C1N=c2ccc([N+](=O)[O-])cc2=C1N=Nc1c(O)[nH]c2ccc([N+](=O)[O-])cc12	45*
O=C1/C(=C\c2ccccc2)SC(=S)N1c1cccc(Cl)c1	-1
COc1cc2c(cc1OC)C(=O)CCS2	0
CCOc1ccc(N2C(=O)/C(=C/c3cc(C)n(C4CCCC4)c3C)C(=O)NC2=S)cc1	-4
O=C1NC(=S)N(c2cccc(Br)c2)C(=O)/C1=C/c1cc(Br)c(O)c(Br)c1	4
O=C1C=C(N2CCc3ccccc32)c2ccccc2C1=O	77*
O=S(=O)(O)c1cccc2cc(O)ccc12	9
Cc1ccc(NC(=S)NC(=O)C(C)C)cc1Cl	0
CC(C)(C)c1ccc(C2Nc3cccc4cccc(c34)N2)cc1	-7
CC1=NN(C(=O)c2cc(-c3ccc(C)s3)nc3ccccc23)C(O)(C(F)F)C1 (centres undefined)	4
Cc1ccc([C@H]2Nc3ccc(S(=O)(=O)Nc4cccc(Cl)c4C)cc3[C@H]3C=CC[C@H]32)cc1	3
O=C1NN(c2ccc(F)c(Cl)c2)C(=O)/C1=C/c1ccc(-c2ccc(Cl)cc2)o1	-7
O=C(Nc1cc2nc3ccccc3nc2cc1NC(=O)c1cccc([N+](=O)[O-])c1)c1cccc([N+](=O)[O-])c1	0
Cc1cnc(CNc2nncc(-c3cccc4ccccc34)n2)cn1	3
C1=C(CCNCc2ccccn2)CCCC1	6
O=C1NC(=S)NC(=O)C1=Cc1cc(Br)c(Sc2ccc(Cl)cc2)o1	10
C=CCOc1ccc(/C=C2\SC(=S)N(c3ccc(OC)cc3)C2=O)cc1OCC	23
CCN1CCN(CCc2nc3cc(NC(=O)C4CCCCC4)ccc3n2C)CC1	13
CCOc1cc(/C=C2\N=C(c3ccccc3)OC2=O)ccc1OCc1ccc(Cl)cc1	-3
CCOc1cc(CNc2ccc(O)cc2)cc(Br)c1OCc1cccs1	75*
OCCNc1cc2nccnc2cc1F	-6
Cc1cc(/C=C2\C(=O)NC(=S)N(c3ccc(Cl)cc3)C2=O)c(C)n1-c1ccc(Cl)c(Cl)c1	-6
CCOc1ccc(N2C(=O)/C(=C/c3cccn3-c3cccc(C(=O)O)c3)C(=O)NC2=S)cc1	19
COC(=O)c1ccc(/C=c2\sc3n(c2=O)C(c2ccc(Cl)cc2Cl)C2=C(N=3)c3ccccc3CC2)cc1 (centres undefined)	-6
